Laboratory results from PubChem BioAssay (Tox21).
Where “and” joins values, the source holds several entries; their conditions need not be identical. Identical values can stand only once. Results filed as inconclusive are left out. Calls of active or inactive are those of the source. Unless noted, calls come from the whole dose curve; as a rule, active = well fitted curve in the direction sought with a large enough effect in the repeat runs; inconclusive = weak or mixed curves; inactive = flat fitted curve, though single readings scatter.

Legend:
[1] = qHTS assay to test for compound auto fluorescence at 535 nm (green) in HEK293 cells (AID 720680); note: potency is the fitted concentration of half-maximal effect
[2] = qHTS assay to test for compound auto fluorescence at 460 nm (blue) in HEK293 cell free culture (AID 720681); note: potency is the fitted concentration of half-maximal effect
Outline: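 Compounds were added to cell-free DMEM with 10% FBS and fluorescence read directly. The blue channel used 405 nm excitation and 460 nm emission, with triamterene as the reference fluorophore.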

[3] = qHTS assay to test for compound auto fluorescence at 535 nm (green) in HEK293 cell free culture (AID 720682); note: potency is the fitted concentration of half-maximal effect
Outline: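 Measurement is a direct plate read of green fluorescence (485 nm in, 535 nm out) after compound addition to serum-supplemented DMEM lacking cells, with fluorescein used to express intensities.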

[4] = qHTS assay to test for compound auto fluorescence at 590 nm (red) in HEK293 cell free culture (AID 720683)
Outline: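 Cell-free wells of DMEM with 10% FBS received compound, and intrinsic fluorescence was read at excitation/emission 540/590 nm. Values expressed as equivalence to Rose Bengal sodium.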

[5] = qHTS assay to test for compound auto fluorescence at 590 nm (red) in HepG2 cell free culture (AID 720684)
Outline: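 Rose Bengal sodium served as the reference for red signal. Test compounds were dispensed into serum-containing MEM (10% FBS) without cells, and plates were read at 540/590 nm.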

[6] = qHTS assay to test for compound auto fluorescence at 460 nm (blue) in HepG2 cell free culture (AID 720685); note: potency is the fitted concentration of half-maximal effect
Outline: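 Cell-free plates of MEM plus 10% FBS received 23 nL compound or DMSO vehicle; blue-channel (405/460 nm) intensity scored against triamterene as reference fluorophore.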

[7] = qHTS assay to test for compound auto fluorescence at 535 nm (green) in HepG2 cell free culture (AID 720686); note: potency is the fitted concentration of half-maximal effect
[8] = qHTS assay to test for compound auto fluorescence at 460 nm (blue) in HepG2 cells (AID 720687); note: potency is the fitted concentration of half-maximal effect
Outline: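 HepG2 cells in MEM with 10% FBS, attached overnight at 37 C, were exposed to compound or DMSO for 1 hr at 37 C, 5% CO2. Blue fluorescence was read at 405/460 nm, with triamterene as reference fluorophore.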

[9] = target: Glucocorticoid receptor (Homo sapiens) (UniProt P04150); assay: qHTS assay to identify small molecule agonists of the glucocorticoid receptor (GR) signaling pathway (AID 720691; active = well fitted activation curve with a large enough effect in the signal ratio in the repeat runs, not every such curve was filed as active; the % refers to the signal ratio)
Chain of Glucocorticoid receptor (Homo sapiens) (P04150 whole entry, looked up): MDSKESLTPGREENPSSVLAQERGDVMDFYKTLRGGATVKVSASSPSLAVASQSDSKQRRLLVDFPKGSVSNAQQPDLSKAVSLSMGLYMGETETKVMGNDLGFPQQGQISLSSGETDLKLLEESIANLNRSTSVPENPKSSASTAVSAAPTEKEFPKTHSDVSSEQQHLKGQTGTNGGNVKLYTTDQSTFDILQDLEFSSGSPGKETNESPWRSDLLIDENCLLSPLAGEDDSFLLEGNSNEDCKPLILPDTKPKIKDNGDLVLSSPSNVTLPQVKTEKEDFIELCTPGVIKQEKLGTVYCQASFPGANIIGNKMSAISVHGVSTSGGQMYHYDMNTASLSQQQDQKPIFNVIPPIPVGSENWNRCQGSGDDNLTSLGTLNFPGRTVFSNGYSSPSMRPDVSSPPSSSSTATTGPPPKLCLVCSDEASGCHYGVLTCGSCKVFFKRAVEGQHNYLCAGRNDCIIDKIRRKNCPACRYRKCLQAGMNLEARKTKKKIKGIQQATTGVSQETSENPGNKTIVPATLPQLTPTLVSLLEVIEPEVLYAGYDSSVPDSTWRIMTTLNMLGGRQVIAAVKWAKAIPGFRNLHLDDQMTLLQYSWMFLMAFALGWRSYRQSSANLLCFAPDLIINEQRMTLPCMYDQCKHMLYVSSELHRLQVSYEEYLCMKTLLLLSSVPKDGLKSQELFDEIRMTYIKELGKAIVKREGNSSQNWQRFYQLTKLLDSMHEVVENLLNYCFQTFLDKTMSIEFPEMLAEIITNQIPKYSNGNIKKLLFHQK
Outline: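 A HeLa cervical cancer line expressing GR and a glucocorticoid response element-driven beta-lactamase gene is treated with compounds for 18 h; LiveBLAzer B/G FRET substrate is then applied and fluorescence read.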

[10] = target: Glucocorticoid receptor (Homo sapiens) (UniProt P04150); assay: qHTS assay to identify small molecule antagonists of the glucocorticoid receptor (GR) signaling pathway (AID 720692; active = well fitted inhibition curve with a large enough effect in the signal ratio in the repeat runs, not every such curve was filed as active; the % refers to the signal ratio)
Outline: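 GRE-bla HeLa line, dex-stimulated (5 nM final). Compound exposure 18 h, 37 C. Beta-lactamase FRET read after 2 h RT substrate.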

Measured: Potency
Tags give direction and shape of the fitted curve or compound fluorescence and quenching.

CCOc1ccc2c(c1)C(C)=CC(C)(C)N2
not listed: [9] | [10]
inactive: all other assays above

COC(=O)c1cccc(C(=O)OC)c1
not listed: [9] | [10]
inactive: all other assays above

c1cnc2cc3c(cc2n1)C1CNCC3C1
not listed: [9] | [10]
inactive: all other assays above

O=S(=O)(O)c1ccc2nc(-c3ccccc3)[nH]c2c1
not listed: [9] | [10]
inactive: all other assays above

CC(=O)CC(C)=O
not listed: [9] | [10]
inactive: all other assays above

Oc1c(Cl)cc(Cl)c(Cl)c1Cc1c(O)c(Cl)cc(Cl)c1Cl
not listed: [9] | [10]
inactive: all other assays above

O=C1Nc2ccccc2C1(c1ccc(O)cc1)c1ccc(O)cc1
not listed: [9] | [10]
inactive: all other assays above

CC1COc2c(N3CCN(C)CC3)c(F)cc3c(=O)c(C(=O)O)cn1c23 (stereo not given)
not listed: [9] | [10]
inactive: all other assays above

Cc1c(O)cccc1C(=O)N[C@@H](CSc1ccccc1)[C@H](O)CN1C[C@H]2CCCC[C@H]2C[C@H]1C(=O)NC(C)(C)C
not listed: [9] | [10]
inactive: all other assays above

CC(=O)C1=C(C)[C@@H]2C[C@@]3(C1)[C@H](C)CC[C@H]3C2(C)C
not listed: [9] | [10]
inactive: all other assays above

CCCN[C@H]1CCc2nc(N)sc2C1
not listed: [9] | [10]
inactive: all other assays above

CC(C)(C)NCC(O)c1cc(O)cc(O)c1 (stereo not given)
not listed: [9] | [10]
inactive: all other assays above

CCCCN(CCO)CCCC
not listed: [9] | [10]
inactive: all other assays above

c1ccc2c(c1)CCCC2C1=NCCN1 (stereo not given)
not listed: [9] | [10]
inactive: all other assays above

CC(=O)CC(=O)Nc1ccc2[nH]c(=O)[nH]c2c1
not listed: [9] | [10]
inactive: all other assays above

CC[C@@H](N)CO
not listed: [9] | [10]
inactive: all other assays above

CC(C)C(=O)c1c(C(C)C)nn2ccccc12
not listed: [9] | [10]
inactive: all other assays above

COc1ccc(CCN(C)CCCC(C#N)(c2ccc(OC)c(OC)c2)C(C)C)cc1OC (stereo not given)
not listed: [9] | [10]
inactive: all other assays above

CN(C)c1ccc2nc3ccc(=[N+](C)C)cc-3sc2c1
not listed: [9] | [10]
inactive: all other assays above

CN1C(=O)c2ccc([N+](=O)[O-])cc2C1=O
not listed: [9] | [10]
inactive: all other assays above

O
not listed: [9] | [10]
inactive: all other assays above

O=Nc1ccc(Nc2ccccc2)cc1
not listed: [9] | [10]
inactive: all other assays above

CCCCCCCCCCCCc1ccccc1O
not listed: [9] | [10]
inactive: all other assays above

Nc1ccc2cc3ccccc3cc2c1
active: [2] 39.8 µM | [6] 39.8 µM [fluorescent] | [8] 39.8 µM [fluorescent]
not listed: [9] | [10]
inactive: all other assays above

c1ccc2cc3c(ccc4ccccc43)cc2c1
not listed: [9] | [10]
inactive: all other assays above

CC(C)(c1ccccc1)c1ccc(Nc2ccc(C(C)(C)c3ccccc3)cc2)cc1
not listed: [9] | [10]
inactive: all other assays above

O=C1CC2(CCCC2)CC(=O)N1CCCCN1CCN(c2ncccn2)CC1
not listed: [9] | [10]
inactive: all other assays above

CCN(CC)CCOc1ccc(/C(=C(\Cl)c2ccccc2)c2ccccc2)cc1
not listed: [9] | [10]
inactive: all other assays above

CC(=O)OCCOCCOCCOC(C)=O
not listed: [9] | [10]
inactive: all other assays above

CCn1c2ccccc2c2cc(N)ccc21
not listed: [9] | [10]
inactive: all other assays above

BrC1CCC(Br)C(Br)CCC(Br)C(Br)CCC1Br (stereo not given)
not listed: [9] | [10]
inactive: all other assays above

COc1ccc(COC(C)=O)cc1
not listed: [9] | [10]
inactive: all other assays above

O=c1n(CC2CO2)c(=O)n(CC2CO2)c(=O)n1CC1CO1 (stereo not given)
not listed: [9] | [10]
inactive: all other assays above

O=C1OC2(c3ccc(O)cc3Oc3cc(O)ccc32)c2ccccc21
active: [1] 3.16 µM [fluorescent] and 2.82 µM [fluorescent] and 3.98 µM [fluorescent] | [3] 3.55 µM [fluorescent] and 3.98 µM [fluorescent] | [7] 3.16 µM [fluorescent] and 2.82 µM [fluorescent] and 3.55 µM [fluorescent]
not listed: [9] | [10]
inactive: all other assays above

COc1ccc(CCN2CCC(Nc3nc4ccccc4n3Cc3ccc(F)cc3)CC2)cc1
not listed: [9] | [10]
inactive: all other assays above

CC(C)CCOC(=O)c1ccc(N(C)C)cc1
not listed: [9] | [10]
inactive: all other assays above

CC(COc1ccccc1)N(CCCl)Cc1ccccc1 (stereo not given)
not listed: [10]
inactive: all other assays above

NC(=Nc1ccccc1)Nc1ccccc1
inactive: all assays above

CC(C)(C)c1ccccc1
not listed: [9] | [10]
inactive: all other assays above

CN(C)c1ccc(C(=C2C=CC(=[N+](C)C)C=C2)c2ccccc2)cc1
not listed: [10]
inactive: all other assays above

CC(C(O)c1ccc(O)cc1)N1CCC(Cc2ccccc2)CC1 (stereo not given)
not listed: [10]
inactive: all other assays above

CCC(CO)(CO)COCC(CC)(CO)CO
not listed: [10]
inactive: all other assays above

CC1=CC(=O)c2ccccc2C1=O
not listed: [10]
inactive: all other assays above

CCCCCCC(O)CCCCCCCCCCC(=O)O (stereo not given)
not listed: [10]
inactive: all other assays above

O=C(O)c1cc(Cl)cc(Cl)c1
not listed: [10]
inactive: all other assays above

[Cl][In]([Cl])[Cl]
not listed: [10]
inactive: all other assays above

COc1ccc(Cc2cnc(N)nc2N)cc1OC
not listed: [10]
inactive: all other assays above

CCC(=O)/C=C/C1C(C)=CCCC1(C)C (stereo not given)
inactive: all assays above

CCc1ccc(C(c2ccc(CC)cc2)C(Cl)Cl)cc1
not listed: [10]
inactive: all other assays above

CC(C)(C)c1cc(C(C)(C)C)c(O)c(C(C)(C)C)c1
inactive: all assays above

CC(C)CCCCCCc1ccc(O)cc1
not listed: [10]
inactive: all other assays above
